# Assay results reported in PubChem BioAssay AID1159580 (chemical genetic matrix, 2015).
# “And” between values parts separate entries of the source, which are not always exact repeats. Equal entries are not always repeated. Among all 5,500 compounds or so, about 2,000 (36%) were called active. Not shown: some 18% with an inconclusive outcome. Some of the results follow. A number with no mark means an inactive call. Rule as the data show it: active = normalized growth mostly below about 0.91 (no sharp cut-off); inconclusive = no clear call, values can overlap the other calls; inactive = mostly above about 0.92.
# Assay: chemical genetic growth profiling, strain panel (AID 1159580);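 also: tested at 20 µM; growth read once vehicle control cultures reached saturation at 30 °C; 1 = growth at the plate median or of vehicle wells; lower values mean less growth of the strain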
# Settings: growth OD
# [1] = S. cerevisiae deletion strains, locus YAL013W, strain DEP1, active compounds read low
# [2] = S. cerevisiae deletion strains, locus YBR229C, strain ROT2, active compounds read low
# [3] = S. cerevisiae deletion strains, locus YDL101C, strain DUN1, active compounds read low
# [4] = S. cerevisiae deletion strains, locus YDL134C, strain PPH21, active compounds read low
# [5] = S. cerevisiae deletion strains, locus YDR150W, strain NUM1, active compounds read low
# [6] = S. cerevisiae deletion strains, locus YEL061C, strain CIN8, active compounds read low
# [7] = S. cerevisiae deletion strains, locus YGR078C, strain PAC10, active compounds read low
# [8] = S. cerevisiae deletion strains, locus YGR229C, strain SMI1, active compounds read low
# [9] = S. cerevisiae deletion strains, locus YHR030C, strain SLT2, active compounds read low
# [10] = S. cerevisiae deletion strains, locus YJR043C, strain POL32, active compounds read low
# [11] = S. cerevisiae deletion strains, locus YJR075W, strain HOC1, active compounds read low
# [12] = S. cerevisiae deletion strains, locus YLR039C, strain RIC1, active compounds read low
# [13] = S. cerevisiae deletion strains, locus YLR262C, strain YPT6, active compounds read low
# [14] = S. cerevisiae deletion strains, locus YMR263W, strain SAP30, active compounds read low
# [15] = S. cerevisiae deletion strains, locus YMR307W, strain GAS1, active compounds read low
# [16] = S. cerevisiae deletion strains, locus YNL128W, strain TEP1, active compounds read low
# [17] = S. cerevisiae deletion strains, locus YNL153C, strain GIM3, active compounds read low
# [18] = S. cerevisiae deletion strains, locus YNL322C, strain KRE1, active compounds read low
# [19] = S. cerevisiae deletion strains, locus YOL006C, strain TOP1, active compounds read low
# [20] = S. cerevisiae deletion strains, locus YPL055C, strain LGE1, active compounds read low
# [21] = S. cerevisiae deletion strains, locus YPL241C, strain CIN2, active compounds read low
# [22] = S. cerevisiae deletion strains, locus YAL040C, strain CLN3, active compounds read low
# [23] = S. cerevisiae deletion strains, locus YCL061C, strain MRC1 (second series), active compounds read low
# [24] = S. cerevisiae deletion strains, locus YDR363W, strain ESC2, active compounds read low
# [25] = S. cerevisiae deletion strains, locus YER002W, strain NOP16, active compounds read low
# [26] = S. cerevisiae deletion strains, locus YNL175C, strain NOP13, active compounds read low
# [27] = S. cerevisiae deletion strains, locus YNL197C, strain WHI3, active compounds read low
# [28] = S. cerevisiae deletion strains, locus YNL224C, strain SQS1, active compounds read low
# [29] = S. cerevisiae deletion strains, locus YOR083W, strain WHI5 (second series), active compounds read low
smiles,measurement,setting,value
Cc1ccc(O)c(C(CCN(C(C)C)C(C)C)c2ccccc2)c1 (stereo not given),normalized growth,[1],1.01
same,normalized growth,"S. cerevisiae deletion strains, locus YBR021W, strain FUR4, active compounds read low",1
same,normalized growth,[2],1.01
same,normalized growth,"S. cerevisiae deletion strains, locus YCL029C, strain bik1, active compounds read low",0.998
same,normalized growth,"S. cerevisiae deletion strains, locus YDL035C, strain GPR1, active compounds read low",1.01
same,normalized growth,"S. cerevisiae deletion strains, locus YDL074C, strain BRE1, active compounds read low",1.03
same,normalized growth,[3],1.01
same,normalized growth,[4],1.02
same,normalized growth,"S. cerevisiae deletion strains, locus YDL185W, strain tfp1, active compounds read low",0.989
same,normalized growth,"S. cerevisiae deletion strains, locus YDL192W, strain arf1, active compounds read low",1
same,normalized growth,"S. cerevisiae deletion strains, locus YDR101C, strain arx1, active compounds read low",0.988
same,normalized growth,[5],1.01
same,normalized growth,"S. cerevisiae deletion strains, locus YDR162C, strain NBP2, active compounds read low",1
same,normalized growth,"S. cerevisiae deletion strains, locus YDR318W, strain mcm21, active compounds read low",0.991
same,normalized growth,"S. cerevisiae deletion strains, locus YDR388W, active compounds read low",0.983
same,normalized growth,"S. cerevisiae deletion strains, locus YDR502C, strain sam2, active compounds read low",0.996
same,normalized growth,[6],1.01
same,normalized growth,"S. cerevisiae deletion strains, locus YER110C, active compounds read low",0.995
same,normalized growth,"S. cerevisiae deletion strains, locus YER155C, strain BEM2, active compounds read low",1.01
same,normalized growth,"S. cerevisiae deletion strains, locus YER167W, strain BCK2, active compounds read low",0.994
same,normalized growth,"S. cerevisiae deletion strains, locus YGL078C, strain dbp3, active compounds read low",0.996
same,normalized growth,"S. cerevisiae deletion strains, locus YGL086W, strain mad1, active compounds read low",0.995
same,normalized growth,"S. cerevisiae deletion strains, locus YGL248W, strain PDE1, active compounds read low",1
same,normalized growth,[7],1.01
same,normalized growth,"S. cerevisiae deletion strains, locus YGR135W, strain pre9, active compounds read low",0.985
same,normalized growth,[8],0.995
same,normalized growth,"S. cerevisiae deletion strains, locus YGR252W, strain gcn5, active compounds read low",1
same,normalized growth,[9],1.01 and 1.03
same,normalized growth,"S. cerevisiae deletion strains, locus YHR079C, strain IRE1 (second series), active compounds read low",0.988
same,normalized growth,"S. cerevisiae deletion strains, locus YHR079C, strain IRE1, active compounds read low",0.981
same,normalized growth,"S. cerevisiae deletion strains, locus YHR094C, strain hxt1, active compounds read low",0.987
same,normalized growth,"S. cerevisiae deletion strains, locus YHR129C, strain ARP1, active compounds read low",1.02
same,normalized growth,"S. cerevisiae deletion strains, locus YHR200W, strain rpn10, active compounds read low",0.982
same,normalized growth,"S. cerevisiae deletion strains, locus YIL066C, strain RNR3, active compounds read low",1.02
same,normalized growth,"S. cerevisiae deletion strains, locus YIL073C, strain SPO22, active compounds read low",0.967
same,normalized growth,"S. cerevisiae deletion strains, locus YIL125W, strain kgd1, active compounds read low",0.985
same,normalized growth,"S. cerevisiae deletion strains, locus YIR030C, strain dcg1, active compounds read low",0.993
same,normalized growth,"S. cerevisiae deletion strains, locus YJL095W, strain BCK1, active compounds read low",1.01
same,normalized growth,"S. cerevisiae deletion strains, locus YJL134W, strain LCB3, active compounds read low",1
same,normalized growth,"S. cerevisiae deletion strains, locus YJL168C, strain set2, active compounds read low",0.99
same,normalized growth,"S. cerevisiae deletion strains, locus YJL187C, strain SWE1 (second series), active compounds read low",1.01
same,normalized growth,[10],1
same,normalized growth,"S. cerevisiae deletion strains, locus YJR066W, strain TOR1, active compounds read low",0.958
same,normalized growth,[11],1
same,normalized growth,"S. cerevisiae deletion strains, locus YKL009W, strain mrt4, active compounds read low",1
same,normalized growth,"S. cerevisiae deletion strains, locus YKL068W, active compounds read low",0.986
same,normalized growth,"S. cerevisiae deletion strains, locus YKL085W, strain MDH1 (second series), active compounds read low",0.99
same,normalized growth,"S. cerevisiae deletion strains, locus YKL085W, strain MDH1, active compounds read low",0.99
same,normalized growth,"S. cerevisiae deletion strains, locus YKL190W, strain CNB1, active compounds read low",1.01
same,normalized growth,"S. cerevisiae deletion strains, locus YKR001C, strain vps1, active compounds read low",0.999
same,normalized growth,[12],1.06
same,normalized growth,"S. cerevisiae deletion strains, locus YLR058C, strain SHM2, active compounds read low",1.01
same,normalized growth,"S. cerevisiae deletion strains, locus YLR102C, strain apc9, active compounds read low",0.992
same,normalized growth,"S. cerevisiae deletion strains, locus YLR113W, strain HOG1, active compounds read low",1.03
same,normalized growth,[13],1.05
same,normalized growth,"S. cerevisiae deletion strains, locus YLR268W, strain sec22, active compounds read low",0.984
same,normalized growth,"S. cerevisiae deletion strains, locus YLR330W, strain CHS5, active compounds read low",1.01
same,normalized growth,"S. cerevisiae deletion strains, locus YLR342W, strain FKS1 (second series), active compounds read low",1.01
same,normalized growth,"S. cerevisiae deletion strains, locus YLR371W, strain rom2, active compounds read low",0.972
same,normalized growth,"S. cerevisiae deletion strains, locus YLR418C, strain cdc73, active compounds read low",0.982
same,normalized growth,"S. cerevisiae deletion strains, locus YML016C, strain PPZ1, active compounds read low",1.02
same,normalized growth,"S. cerevisiae deletion strains, locus YML032C, strain rad52, active compounds read low",0.986
same,normalized growth,"S. cerevisiae deletion strains, locus YML124C, strain tub3, active compounds read low",0.991
same,normalized growth,"S. cerevisiae deletion strains, locus YMR078C, strain ctf18, active compounds read low",0.978
same,normalized growth,"S. cerevisiae deletion strains, locus YMR223W, strain ubp8, active compounds read low",0.996
same,normalized growth,[14],1.01
same,normalized growth,[15],0.993
same,normalized growth,"S. cerevisiae deletion strains, locus YNL067W, strain RPL9B, active compounds read low",1.01
same,normalized growth,[16],1
same,normalized growth,[17],1.01
same,normalized growth,"S. cerevisiae deletion strains, locus YNL183C, strain NPR1, active compounds read low",0.961
same,normalized growth,"S. cerevisiae deletion strains, locus YNL233W, strain BNI4, active compounds read low",1.01
same,normalized growth,"S. cerevisiae deletion strains, locus YNL250W, strain rad50, active compounds read low",0.981
same,normalized growth,"S. cerevisiae deletion strains, locus YNL271C, strain bni1, active compounds read low",0.997
same,normalized growth,"S. cerevisiae deletion strains, locus YNL298W, strain CLA4, active compounds read low",0.974
same,normalized growth,"S. cerevisiae deletion strains, locus YNL307C, strain MCK1, active compounds read low",0.996
same,normalized growth,[18],1
same,normalized growth,"S. cerevisiae deletion strains, locus YNR052C, strain pop2, active compounds read low",0.988
same,normalized growth,[19],1.05
same,normalized growth,"S. cerevisiae deletion strains, locus YOL012C, strain htz1",0.768
same,normalized growth,"S. cerevisiae deletion strains, locus YOL147C, strain pex11, active compounds read low",0.986
same,normalized growth,"S. cerevisiae deletion strains, locus YOR061W, strain CKA2, active compounds read low",1.02
same,normalized growth,"S. cerevisiae deletion strains, locus YOR069W, strain VPS5, active compounds read low",1.01
same,normalized growth,"S. cerevisiae deletion strains, locus YOR136W, strain idh2, active compounds read low",0.983
same,normalized growth,"S. cerevisiae deletion strains, locus YOR144C, strain elg1, active compounds read low",0.981
same,normalized growth,"S. cerevisiae deletion strains, locus YOR184W, strain ser1, active compounds read low",1
same,normalized growth,"S. cerevisiae deletion strains, locus YOR231W, strain MKK1, active compounds read low",1
same,normalized growth,"S. cerevisiae deletion strains, locus YOR316C, strain cot1, active compounds read low",0.985
same,normalized growth,[20],1.01
same,normalized growth,[21],1.01
same,normalized growth,"S. cerevisiae deletion strains, locus YPL256C, strain CLN2, active compounds read low",0.992
same,normalized growth,"S. cerevisiae deletion strains, locus YPR119W, strain clb2, active compounds read low",0.98
same,normalized growth,"S. cerevisiae deletion strains, locus YPR141C, strain kar3, active compounds read low",0.985
same,normalized growth,"S. cerevisiae deletion strains, locus YPR163C, strain tif3, active compounds read low",0.977
same,normalized growth,"S. cerevisiae deletion strains, locus YPR167C, strain met16, active compounds read low",0.988
same,normalized growth,"S. cerevisiae deletion strains, strain wtn01, active compounds read low",0.988
same,normalized growth,"S. cerevisiae strains, strain wild type, active compounds read low",1
Cn1c(=O)c2c(nc(/C=C/c3cccc(Cl)c3)n2C)n(C)c1=O,normalized growth,[22],0.996
same,normalized growth,[23],0.981
same,normalized growth,[24],1.05
same,normalized growth,[25],1.01
same,normalized growth,[8],0.996
same,normalized growth,[16],0.993
same,normalized growth,[17],0.946
same,normalized growth,[26],0.969
same,normalized growth,[27],0.954
same,normalized growth,[28],0.995
same,normalized growth,[18],1.02
same,normalized growth,[29],0.964
same,normalized growth,[20],1.03
same,normalized growth,[21],0.995
COc1ccc(/C=C2/C(=O)N(c3cccc(Cl)c3)N=C2C)cc1,normalized growth,[1],0.983
same,normalized growth,[2],0.963
same,normalized growth,[3],1
same,normalized growth,[4],0.991
same,normalized growth,[5],1
same,normalized growth,[6],0.964
same,normalized growth,[7],0.962
same,normalized growth,[9],0.53 (active)
same,normalized growth,"S. cerevisiae deletion strains, locus YHR087W, strain rtc3, active compounds read low",0.866 (active)
same,normalized growth,"S. cerevisiae deletion strains, locus YJL187C, strain SWE1, active compounds read low",0.921 (active)
same,normalized growth,[10],1.03
same,normalized growth,[11],0.934
same,normalized growth,[12],0.62 (active)
same,normalized growth,"S. cerevisiae deletion strains, locus YLR058C, strain SHM2 (second series), active compounds read low",0.963
same,normalized growth,"S. cerevisiae deletion strains, locus YLR085C, strain ARP6, active compounds read low",0.744 (active)
same,normalized growth,[13],0.699 (active)
same,normalized growth,"S. cerevisiae deletion strains, locus YML094W, strain GIM5, active compounds read low",0.865 (active)
same,normalized growth,"S. cerevisiae deletion strains, locus YMR219W, strain ESC1, active compounds read low",0.938 (active)
same,normalized growth,[14],0.989
same,normalized growth,[17],0.999
same,normalized growth,"S. cerevisiae deletion strains, locus YNL298W, strain CLA4 (second series), active compounds read low",0.839
same,normalized growth,[18],0.973
same,normalized growth,"S. cerevisiae deletion strains, locus YNR030W, strain Alg12, active compounds read low",0.88 (active)
same,normalized growth,[19],0.849
same,normalized growth,[20],0.961
same,normalized growth,[21],0.897
same,normalized growth,"S. cerevisiae deletion strains, locus YPR135W, strain CTF4, active compounds read low",0.599 (active)
Cn1cc(C(=O)OCC2CCN(CCNS(C)(=O)=O)CC2)c2ccccc21,normalized growth,[22],1
same,normalized growth,[23],1.01
same,normalized growth,[5],1.01
same,normalized growth,[24],1
same,normalized growth,[25],1.01
same,normalized growth,[15],1
same,normalized growth,[16],1.03
same,normalized growth,[17],1.04
same,normalized growth,[26],1.05
same,normalized growth,[27],1.06
same,normalized growth,[28],1.05
same,normalized growth,[29],1.03
